Results reported in PubChem BioAssay (NCATS).
Unmarked numbers belong to inactive results. How the calls were made is not given here.
Potency means the concentration at half of the fitted maximal effect.

What follows are molecules tested on HIV-1 nucleocapsid protein NCp7 (binding to TG oligonucleotide) (assay: HIV Nucleocapsid (AID 346;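 further: potency is for inhibitors that block NC binding and lower polarization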)). Settings: HIV-1 NC / fluorescein-TGTGTGTG probe, fluorescence polarization.
Summary of the method: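 Fluorescence polarization binding of 100 nM HIV-1 NC to 10 nM fluorescein-labelled TG4xF oligonucleotide. Buffer was Hepes pH 7.5 with 250mM NaCl, 1uM ZnCl2, TCEP and 2-mercaptoethanol. Compounds were incubated 1 hr at room temperature before the read.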
`N#Cc1ccc(CN2CCC3(CC2)CCN(C(=O)c2csnn2)CC3)cc1` was tested, and the Potency was > 20 µM. For `CC(C)NC(=O)N1CCCC2(CCN(C(=O)c3cc(C(F)(F)F)cc(C(F)(F)F)c3)CC2)C1`, the Potency was > 20 µM. In the case of `CN(C)c1ncc2nc(-c3ccccc3)c(=O)n(C)c2n1`, the Potency is reported as > 20 µM. For `COc1ccc2[nH]cc(CCNc3ccnc(-c4ccc(N(C)C)cc4)n3)c2c1`, the Potency was > 20 µM. For `CN(C)c1ncc2nc(-c3ccc(Cl)cc3)c(=O)n(C3CC3)c2n1`, the Potency was > 20 µM. With `O=C(c1cnccn1)N1CCC2(CCCN(c3cccc(-c4ccccc4)c3)C2)CC1` the Potency was > 20 µM. `O=C(Oc1ccccc1)N1CCC2(CCCN(c3ccc(-c4ccccc4)cc3)C2)CC1` was tested, and the Potency was > 20 µM. `CN1CCN(c2ncc3nc(-c4ccccc4)c(=O)n(C4CC4)c3n2)CC1` was tested, and the Potency was > 20 µM. For `COc1cccc(Cn2c(=O)c(C)nc3cnc(Nc4ccccc4)nc32)c1`, the Potency was > 4 µM. `COc1ncc2nc(-c3cc(F)cc(F)c3)c(=O)n(-c3ccccc3)c2n1` was tested, and the Potency was > 20 µM. For `Cn1cc(-c2nc3cnc(N4CCOCC4)nc3n(CCC#N)c2=O)c2ccccc21`, the Potency was > 4 µM. `COC(=O)N1CCC2(CCN(C(=O)Nc3ccc(OC)cc3)CC2)CC1` was tested, and the Potency was > 20 µM. For `COc1cccc(Cn2c(=O)c(-c3cccs3)nc3cncnc32)c1`, the Potency was > 20 µM. In the case of `N#Cc1cccc(NC(=O)N2CC[C@@]3(CCCN(C(=O)c4csnn4)C3)C2)c1`, the Potency is reported as > 20 µM. In the case of `CS(=O)(=O)Nc1cccc(-c2ccc3ncnc(NCCN4CCOCC4)c3c2)c1`, the Potency is reported as > 20 µM. With `CS(=O)(=O)N1CCC2(CCCN(Cc3ccccc3)C2)CC1` the Potency was > 20 µM. `O=C(c1csnn1)N1CCC[C@@]2(CCN(C(c3ccccc3)c3ccccc3)C2)C1` was tested, and the Potency was > 20 µM. With `COc1ccc(-n2c(=O)c(-c3ccc(F)cc3)nc3cnc(N4CCNCC4)nc32)cc1` the Potency was > 20 µM. `O=C(c1ccncc1)N1CCC2(CC1)CN(c1ccccn1)C2` was tested, and the Potency was > 20 µM. With `CNc1nc(-c2ccccc2Cl)nc2ccccc12` the Potency was > 20 µM. For `CS(=O)(=O)Nc1cccc(-c2nc(N3CCOCC3)c3ccccc3n2)c1`, the Potency was > 20 µM. With `Cc1noc(C)c1-c1nc(N2CCNCC2)c2ccccc2n1` the Potency was > 20 µM. With `COc1cccc(Cn2c(=O)c(-c3cc(F)cc(F)c3)nc3cncnc32)c1` the Potency was > 20 µM. For `COc1ccc(C(=O)N2CCC3(CCN(C)CC3)CC2)cc1`, the Potency was > 20 µM. In the case of `O=C(c1cccc(F)c1)N1CCC2(CC1)CCN(c1ccccc1)CC2`, the Potency is reported as > 20 µM. For `O=c1c(CCc2ccccc2)nc2cnc(Oc3ccccc3)nc2n1C1CC1`, the Potency was > 20 µM. With `COCCn1c(=O)c(-c2cc(F)cc(F)c2)nc2cnc(N3CCNCC3)nc21` the Potency was > 20 µM. `COc1ncc2nc(CCc3ccccc3)c(=O)n(C)c2n1` was tested, and the Potency was > 20 µM. In the case of `Cc1ccccc1-c1ccc2ncnc(NC3CC3)c2c1`, the Potency is reported as > 20 µM. For `CN(Cc1ccco1)c1nc(-c2ccoc2)nc2ccccc12`, the Potency was > 20 µM. For `c1ccc(CNc2ncnc3ccc(-c4ccoc4)cc23)cc1`, the Potency was > 20 µM. For `COC(=O)N1CCC2(CC1)CN(c1ccccc1)C2`, the Potency was > 20 µM. `COc1cccc(-c2nc(NCc3ccc(OC)cc3OC)c3ccccc3n2)c1` was tested, and the Potency was > 20 µM. For `O=C(c1cccc(F)c1)N1CCC2(CC1)CN(c1cccc(-c3ccccc3)c1)C2`, the Potency was > 20 µM. With `COc1ccc2[nH]cc(CCNc3ccnc(-c4ccc(C(=O)N(C)C)cc4)n3)c2c1` the Potency was > 20 µM. With `O=C(c1cc(C(F)(F)F)cc(C(F)(F)F)c1)N1CCC2(CCCN(c3ncccn3)C2)CC1` the Potency was > 20 µM. `COc1ccc(-c2nc3cnc(OC)nc3n(Cc3ccc(F)cc3)c2=O)cc1` was tested, and the Potency was > 20 µM. `O=C(c1ccco1)N1CCC2(CCN(Cc3nccs3)CC2)CC1` was tested, and the Potency was > 20 µM. In the case of `COc1ccc(CNc2ncncc2-c2ccccc2C(F)(F)F)c(OC)c1`, the Potency is reported as > 20 µM.
